Our source for the AC50 and outcome values is PubChem BioAssay (EPA / NIEHS).

Records with an inconclusive call do not appear. The source made the active and inactive calls. The calls were made as follows: active = hit-call score of the fitted dose curve at least 0.9, where 1 is the maximum; inconclusive = response in the unintended direction; inactive = score below 0.9.

This assay can be described thus: CCTE_Mundy_HCI_iCellGluta_NOG_NeuriteLength: CCTE's Neurite Outgrowth Assay in iCellGluta cells for Neurite Length, Mundy Lab (AID 2284318). On the procedure:
CCTE_Mundy_HCI_iCellGluta_NOG is a multiplexed, cell-based-readout assay that uses iCell GlutaNeurons from FUJIFILM Cellular Dynamics, Inc. (FCDI), human glutamatergic enriched neurons derived from induced pluripotent stem (iPS) cells, with measurements taken at 50.33 hours after chemical dosing in a microplate: 96-well plate.CCTE_Mundy_HCI_iCellGluta_NOG_NeuriteLength is one of four components of the CCTE_Mundy_HCI_iCellGluta_NOG assay. It measures neurite outgrowth related to neurite length using High Content Imaging of fluorescently labelled markers.Data from the assay component CCTE_Mundy_HCI_iCellGluta_NOG_NeuriteLength was analyzed at the endpoint CCTE_Mundy_HCI_iCellGluta_NOG_NeuriteLength in the positive analysis fitting direction relative to DMSO as the negative control and baseline of activity. Using a type of morphology reporter, loss-of-signal activity can be used to understand developmental effects.
Exposure starts 2 hours post-plating by adding 10 ul of the working solution to 90 ul of media in the wells for a 1/10 dilution. Forty-eight hours after chemical treatment cells are fixed by direct addition of 100 ul of warm (37C) Dulbecco's phosphate buffered saline (DPBS) fixative solution containing 8% paraformaldehyde, 8% sucrose, and 0.1% of 3 mg/ml Hoechst 33342 into each well. Primary antibodies are prepared by dilution in Immunocytochemical Staining Buffer (ISB), 10X Dulbecco's PBS, 0.1% Saponin, 5% Bovine Serum Albumin, 0.5% NaN3 (Sodium Azide) and betaIII-tubulin (rabbit anti-betaIII-tubulin, 1:800) followed by Alexa Fluor-488 secondary (1:500) to label neuronal cell bodies and neurites. A Cellomics ArrayScan VTi HCS Reader is used for automated image acquisition and analysis of neurite outgrowth.
As for `COC(=O)N(OC)c1ccccc1COc1ccn(-c2ccc(Cl)cc2)n1`, the AC50 is 2.57 µM (active). For the molecule `Cc1ccc(-c2c(Cl)nc(C#N)n2S(=O)(=O)N(C)C)cc1`, the AC50 is 32.6 µM (active). The same measure, in the same setting: with `CCCCC(CC)COC(=O)c1ccccc1C(=O)OCC(CC)CCCC` (stereo not given) the figure was 36.1 µM (active); with `CC(C)(C)c1ccc(CSc2cnn(C(C)(C)C)c(=O)c2Cl)cc1`, 0.15 µM (active); with `C=CC1(C)OC(=O)N(c2cc(Cl)cc(Cl)c2)C1=O` (stereo not given), 19.4 µM (active). With `CCCCOC(=O)c1ccccc1C(=O)OCCCC`, the molecule was classed as inactive. Same read-out and setting: the result for `CCCCNC(=O)n1c(NC(=O)OC)nc2ccccc21` reads “inactive”. For `CCOC(=O)CC(SP(=S)(OC)OC)C(=O)OCC` (stereo not given), the AC50 was 2.98 µM (active). Regarding `CCOc1cc(Oc2ccc(C(F)(F)F)cc2Cl)ccc1[N+](=O)[O-]`, the AC50 is 73.7 µM (active). For `CO/C=C(/C(=O)OC)c1ccccc1Oc1cc(Oc2ccccc2C#N)ncn1`, the AC50 is 18.9 µM (active).

In the case of `N#Cc1nn(-c2c(Cl)cc(C(F)(F)F)cc2Cl)c(N)c1S(=O)C(F)(F)F` (stereo not given), the molecule was called inactive.

With `C=CCC1=C(C)[C@@H](OC(=O)[C@@H]2[C@@H](C=C(C)C)C2(C)C)CC1=O`, the half-maximal activity concentration (AC50) is 5.87 µM (active).

`COP(N)(=O)SC` (stereo not given): the molecule was classed as inactive. `COP(=S)(OC)Oc1nc(Cl)c(Cl)cc1Cl`: the half-maximal activity concentration (AC50) was 23.9 µM (active). For the molecule `CN(C)C(=S)SSC(=S)N(C)C`, the AC50 is 0.0483 µM (active).

In general, AC50 refers to the concentration giving half of the maximal activity seen.
